Results filed as inconclusive are left out. Active and inactive are the calls of the source. Unless noted, no rule for the calls is given here.

The results in this text go back to PubChem BioAssay.

Experiment [1] is described as follows: hESC survival regulators, cell-based (AID 493140).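 Also: cells exposed to compounds for four days before counting.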 The settings on record: human embryonic stem cell survival screen; stronger effect = higher value.
Experiment [2] can be described thus: Cy5 fluorescence interference with SSB-bound oligo, artefact control for HCV NS3 helicase inhibitor project, biochemical, NIH Clinical Collection, E. coli SSB (AID 743268).
The test system of experiment [3] is Hepatitis C virus NS3 helicase. Put plainly: HCV NS3 helicase inhibitors, primary screen, biochemical, fluorescence polarization, NIH Clinical Collection (AID 743270). The settings on record: NS3 helicase binding to Cy5-dT15 DNA, stronger effect = higher value, concentration not given here. On the technique in general: In fluorescence polarisation assays a small probe gives low polarisation when free and higher when bound to something large.

For experiment [4], the target named is Single-stranded DNA-binding protein (Escherichia coli (strain K12)) (UniProt P0AGE0). Nature of the experiment: E. coli SSB displacement from DNA, counter-screen for HCV NS3 helicase inhibitor project, biochemical, fluorescence polarization, NIH Clinical Collection (AID 743271; in the data active = inhibition above about 28%). The settings on record: stronger effect = higher value, concentration not given here. (A counterscreen serves to expose hits that act by an unwanted route or on another target.)

A short description of experiment [5]: fluorescence interference in NS3h assay format, artefact control for HCV NS3 helicase inhibitor project, biochemical, NIH Clinical Collection (AID 743272).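 Also: HCV NS3 helicase with a Cy5 labelled single stranded DNA probe.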 The settings on record: fluorescence interference counterscreen, stronger effect = lower value.
The target of experiment [6] is ATP-dependent translocase ABCB1 (Homo sapiens) (UniProt P08183). Nature of the experiment: MDR1 (ABCB1) efflux transporter inhibition, cell-based (AID 377; in the data active = fluorescence slope change above about 50%). The settings on record: MDR1-expressing cells, fluorescent substrate accumulation slope; stronger effect = higher value; concentration not given here.
Chain of ATP-dependent translocase ABCB1 (Homo sapiens) (P08183 whole entry, looked up): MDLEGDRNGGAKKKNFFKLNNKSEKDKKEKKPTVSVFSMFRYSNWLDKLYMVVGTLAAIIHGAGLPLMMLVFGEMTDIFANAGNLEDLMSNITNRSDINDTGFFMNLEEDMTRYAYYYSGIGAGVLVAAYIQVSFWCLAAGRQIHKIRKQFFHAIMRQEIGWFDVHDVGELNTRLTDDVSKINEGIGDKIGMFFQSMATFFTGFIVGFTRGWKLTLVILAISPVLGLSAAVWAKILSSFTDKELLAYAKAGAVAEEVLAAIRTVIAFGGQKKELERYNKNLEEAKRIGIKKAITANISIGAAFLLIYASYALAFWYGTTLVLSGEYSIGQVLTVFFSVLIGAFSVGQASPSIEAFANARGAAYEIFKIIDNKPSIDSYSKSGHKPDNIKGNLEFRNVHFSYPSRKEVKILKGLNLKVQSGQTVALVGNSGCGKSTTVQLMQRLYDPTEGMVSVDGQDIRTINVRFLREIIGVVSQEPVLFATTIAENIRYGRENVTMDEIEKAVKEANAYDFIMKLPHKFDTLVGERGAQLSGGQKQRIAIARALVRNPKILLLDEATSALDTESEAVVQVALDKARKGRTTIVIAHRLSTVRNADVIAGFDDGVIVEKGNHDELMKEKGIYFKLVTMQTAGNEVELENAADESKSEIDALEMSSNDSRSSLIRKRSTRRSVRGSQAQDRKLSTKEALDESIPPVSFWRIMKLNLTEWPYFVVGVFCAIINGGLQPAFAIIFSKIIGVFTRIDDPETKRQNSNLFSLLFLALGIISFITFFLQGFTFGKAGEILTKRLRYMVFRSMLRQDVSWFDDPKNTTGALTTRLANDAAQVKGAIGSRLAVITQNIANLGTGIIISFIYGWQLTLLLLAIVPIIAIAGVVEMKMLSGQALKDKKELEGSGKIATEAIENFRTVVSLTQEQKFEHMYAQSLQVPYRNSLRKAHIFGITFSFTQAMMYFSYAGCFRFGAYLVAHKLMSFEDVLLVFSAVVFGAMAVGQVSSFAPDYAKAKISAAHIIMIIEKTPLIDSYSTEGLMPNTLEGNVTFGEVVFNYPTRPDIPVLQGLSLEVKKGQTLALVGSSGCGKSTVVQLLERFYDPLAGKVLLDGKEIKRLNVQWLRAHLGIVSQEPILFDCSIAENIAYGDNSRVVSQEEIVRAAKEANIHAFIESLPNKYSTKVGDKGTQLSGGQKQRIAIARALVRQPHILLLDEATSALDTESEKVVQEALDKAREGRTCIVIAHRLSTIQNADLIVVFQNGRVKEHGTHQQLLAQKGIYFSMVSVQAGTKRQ
A short description of experiment [7]: liver-stage malaria parasite growth inhibition, primary screen, cell-based, HepG2, luciferase luminescence, HepG2 viability (AID 624349; in the data active = parasite load remaining mostly below about 12%, no sharp cut-off; inactive = mostly above about 10%;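 also: 100% = mean of DMSO negative control wells on the same plate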). The settings on record: P. berghei liver stage in HepG2, luciferase luminescence, concentration not given here; parasite load remaining: stronger effect = lower value; viability: measured here: HepG2 viability without parasites.

Turning to `C=C(NC(=O)C(=C)NC(=O)c1csc(C2=NC3c4csc(n4)C4NC(=O)c5csc(n5)C(C(C)(O)C(C)O)NC(=O)C5CSC(=N5)/C(=C/C)NC(=O)C(C(C)O)NC(=O)c5csc(n5)C3(CC2)NC(=O)C(C)NC(=O)C(=C)NC(=O)C(C)NC(=O)C(C(C)CC)NC2C=Cc3c(C(C)O)cc(nc3C2O)C(=O)OC4C)n1)C(N)=O` (stereo not drawn), in experiment [1], the survival was 0.917 (inactive).

By inhibition is commonly meant the percentage by which the read-out fell short of the control. For `CO[C@H]1/C=C/O[C@@]2(C)Oc3c(C)c(O)c4c(O)c(c5c(c4c3C2=O)=NC2(CCN(CC(C)C)CC2)N=5)NC(=O)/C(C)=C\C=C\[C@H](C)[C@H](O)[C@@H](C)[C@@H](O)[C@@H](C)[C@H](OC(C)=O)[C@@H]1C`, the values for the fluorescence ratio in experiment [2] and in experiment [5] were 1.02 (inactive) and 0.96 (inactive), respectively. Besides, the inhibition in experiment [3] was 1.36% (inactive); in experiment [4], 6.39% (inactive).

Take `CC1=C(C(=O)O)N2C(=O)[C@@H](NC(=O)[C@H](N)c3ccc(O)cc3)C2SC1` (stereo partly drawn): in experiment [6], the fluorescence slope change is 66.4% (active).

A word on the viability: it is a per cent measure of how many cells are alive, often set against a control. For the molecule `COC1CC(O[C@H]2[C@H](C)[C@@H](OC3OC(C)CC(N(C)C)C3O)[C@@H](C)C[C@]3(CO3)C(=O)[C@H](C)[C@@H](O)[C@@H](C)[C@@H](C)OC(=O)[C@@H]2C)OC(C)C1O` (stereo partly drawn), the fluorescence slope change in experiment [6] is 96.5% (active). Besides, the survival in experiment [1] was 26.4 (inactive). For the same molecule, in experiment [7], the parasite load remaining was 84.7% (inactive) and the viability worked out at 90.7%.

Consider `Nc1cccc2c1C(=O)c1cccc(N)c1C2=O`, for which, in experiment [6], the fluorescence slope change was 105% (active).

Take `C=C1CC23CC4C5[C@@]6(C)C[C@H](OC(=O)c7ccccc7)[C@@H](OC(C)=O)[C@@]57C2[C@H](OC(C)=O)[C@@H]1[C@H](O)[C@H]3[C@H]7N4C6`: the fluorescence slope change in experiment [6] was 12.6% (inactive). The survival in experiment [1] was 4.92 (inactive).
